According to PubChem BioAssay:
“And” between values parts separate entries of the source, which are not always exact repeats. Identical values can stand only once. Records with an inconclusive call do not appear. The source made the active and inactive calls.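 How the source made its calls, unless noted: active means compounds whose cell count with miR-34 switched on is under 0.7 times the count with it off; inactive means the rest.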

Experiments:
[1] = compounds altering viability of human ES cells (AID 493140; call rule not given here;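 further: cells exposed to compounds for four days before counting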); settings: human embryonic stem cell survival screen; stronger effect = higher value
[2] = viability loss with induced miR-34 in A549 – imaging, A549 dox-inducible miR-34, nuclei and caspase counts, primary screen (AID 1347080); settings: A549 miR-34 inducible, Hoechst nuclei count, 48 h
[3] = compounds altering circadian rhythm period length – cell-based, LOPAC library, luminescence reporter (AID 2774; call rule not given here;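 further: values are relative to mean of DMSO wells on each plate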); settings: circadian reporter cells, at 7 µM, actives lie on both sides
[4] = system: Hepatitis C virus NS3 helicase; test: blockers of NS3h binding to ssDNA – biochemical, fluorescence polarization, LOPAC1280 library, primary screen (AID 687035; in the data active means inhibition above about 37%); settings: Purified HCV NS3 helicase, Cy5-dT15 ssDNA binding fluorescence polarization; stronger effect = higher value; concentration not given here
[5] = compounds altering Cy5-DNA-NS3h complex signal – biochemical, LOPAC1280, artefact control for HCV NS3 helicase inhibitor project (AID 687037; call rule not given here); settings: Cy5-DNA-NS3h complex fluorescence interference counterscreen
[6] = blockers of cellular phospholipid synthesis – cell-based, LOPAC library, screen 4, primary screen (AID 1347384; call rule not given here); settings: animal cells, phospholipid biosynthesis inhibition screen; at 10 µM
[7] = galactose survival enhancers in mitochondrial complex I cybrids – cell-based, galactose medium, ATP luminescence, primary screen (AID 1645843;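 active means z-score of at least 1.8 in each of two replicates, scored against plate mean and spread of sample wells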;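 further: positive z means more ATP and so rescue of galactose-driven cybrid death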); settings: complex I mutant cybrid cells, 72 h, stronger effect = higher value
[8] = MELAS cybrid and Rieske KO viability enhancers – cell-based, MELAS cybrids, Rieske KO mouse fibroblasts, CellTiter-Glo, primary screen (AID 1508586;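 active means mean z-score across replicates of 1.96 or higher in either the MELAS or the Rieske mutant cell line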;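 further: z relative to plate mean and SD of compound and empty wells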); settings: low glucose
[9] = P. berghei load reduction in hepatocytes – cell-based, HepG2, luciferase luminescence, HepG2 viability, primary screen (AID 624349; in the data active means parasite load remaining mostly below about 12%, no sharp cut-off; inactive means mostly above about 10%;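 further: 100% = mean of DMSO negative control wells on the same plate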); settings: P. berghei liver stage in HepG2, luciferase luminescence, concentration not given here; parasite load remaining: stronger effect = lower value; viability: measured here: HepG2 viability without parasites
[10] = target: NAD(+) hydrolase SARM1 (Homo sapiens) (UniProt Q6SZW1); test: blocking NAD cleavage by SARM1 SAM-TIR – cell lysate, NAD-Glo luminescence (AID 1508614;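 active means compound whose remaining NAD level is above about 45 nM, limit read from the data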); settings: SAM-TIR HEK293T lysate NADase, at 1 µM, stronger effect = higher value
[11] = target: Mitogen-activated protein kinase 7 (Homo sapiens) (UniProt Q13164); test: Gal4-ERK5 driven luciferase induction – cell-based, HTS, primary screen (AID 1508626;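 active means luciferase signal above three times the same-plate solvent-only control wells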;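 further: luciferase driven by Gal4-ERK5 fusion binding five Gal4 sites before minimal TATA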); settings: HeLa Gal4-ERK5 transactivation, 18 h, at 5 µM, stronger effect = higher value
[12] = target: ATP-dependent translocase ABCB1 (Homo sapiens) (UniProt P08183); test: P-glycoprotein substrate transport blockade – cell-based (AID 377; in the data active means fluorescence slope change above about 50%); settings: MDR1-expressing cells, fluorescent substrate accumulation slope; stronger effect = higher value; concentration not given here
[13] = stronger effect = lower value, cell number ratio, induced over uninduced
[14] = measured here: relative caspase fold change +Dox/-Dox
[15] = measured here: total cells with miR-34 induction, stronger effect = lower value
[16] = measured here: total cells without miR-34 induction
[17] = MELAS cybrid survival, CellTiter-Glo 48 h, stronger effect = higher value
[18] = Rieske KO mouse fibroblast survival, CellTiter-Glo 72 h

Sequence of ATP-dependent translocase ABCB1 (Homo sapiens) (P08183 whole entry, looked up): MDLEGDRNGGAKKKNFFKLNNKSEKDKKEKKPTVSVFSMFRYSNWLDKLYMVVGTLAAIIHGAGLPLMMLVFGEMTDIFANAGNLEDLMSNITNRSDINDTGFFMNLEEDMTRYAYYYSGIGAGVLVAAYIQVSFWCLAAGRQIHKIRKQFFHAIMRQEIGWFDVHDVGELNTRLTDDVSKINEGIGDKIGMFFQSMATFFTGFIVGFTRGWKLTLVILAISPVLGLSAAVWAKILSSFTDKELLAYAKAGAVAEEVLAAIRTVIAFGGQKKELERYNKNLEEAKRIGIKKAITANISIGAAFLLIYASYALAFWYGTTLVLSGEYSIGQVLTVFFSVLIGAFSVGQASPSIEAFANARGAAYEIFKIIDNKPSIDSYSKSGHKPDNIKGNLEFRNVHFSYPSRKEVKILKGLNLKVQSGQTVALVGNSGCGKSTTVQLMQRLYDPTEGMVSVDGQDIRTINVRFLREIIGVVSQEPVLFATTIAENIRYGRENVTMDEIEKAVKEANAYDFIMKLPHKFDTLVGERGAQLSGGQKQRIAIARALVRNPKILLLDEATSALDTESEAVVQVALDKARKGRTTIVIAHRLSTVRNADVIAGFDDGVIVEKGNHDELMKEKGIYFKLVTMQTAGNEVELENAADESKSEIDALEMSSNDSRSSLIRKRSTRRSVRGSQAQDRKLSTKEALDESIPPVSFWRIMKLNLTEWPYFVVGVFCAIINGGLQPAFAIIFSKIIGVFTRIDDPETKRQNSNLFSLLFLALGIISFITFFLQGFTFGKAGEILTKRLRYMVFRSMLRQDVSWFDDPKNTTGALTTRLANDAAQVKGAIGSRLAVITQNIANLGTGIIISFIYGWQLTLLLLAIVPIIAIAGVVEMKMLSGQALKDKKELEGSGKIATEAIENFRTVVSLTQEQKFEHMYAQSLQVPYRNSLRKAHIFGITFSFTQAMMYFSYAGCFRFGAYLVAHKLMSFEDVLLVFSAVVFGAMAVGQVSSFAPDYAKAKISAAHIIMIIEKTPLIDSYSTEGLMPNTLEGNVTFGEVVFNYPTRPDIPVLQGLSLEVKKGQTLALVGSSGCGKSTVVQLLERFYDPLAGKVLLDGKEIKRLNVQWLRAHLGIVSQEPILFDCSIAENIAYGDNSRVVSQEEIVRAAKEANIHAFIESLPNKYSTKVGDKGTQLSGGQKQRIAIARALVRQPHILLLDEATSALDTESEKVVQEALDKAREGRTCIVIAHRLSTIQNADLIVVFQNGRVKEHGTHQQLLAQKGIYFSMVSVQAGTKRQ
Sequence of NAD(+) hydrolase SARM1 (Homo sapiens) (Q6SZW1 whole entry, looked up, the tested form may be a part): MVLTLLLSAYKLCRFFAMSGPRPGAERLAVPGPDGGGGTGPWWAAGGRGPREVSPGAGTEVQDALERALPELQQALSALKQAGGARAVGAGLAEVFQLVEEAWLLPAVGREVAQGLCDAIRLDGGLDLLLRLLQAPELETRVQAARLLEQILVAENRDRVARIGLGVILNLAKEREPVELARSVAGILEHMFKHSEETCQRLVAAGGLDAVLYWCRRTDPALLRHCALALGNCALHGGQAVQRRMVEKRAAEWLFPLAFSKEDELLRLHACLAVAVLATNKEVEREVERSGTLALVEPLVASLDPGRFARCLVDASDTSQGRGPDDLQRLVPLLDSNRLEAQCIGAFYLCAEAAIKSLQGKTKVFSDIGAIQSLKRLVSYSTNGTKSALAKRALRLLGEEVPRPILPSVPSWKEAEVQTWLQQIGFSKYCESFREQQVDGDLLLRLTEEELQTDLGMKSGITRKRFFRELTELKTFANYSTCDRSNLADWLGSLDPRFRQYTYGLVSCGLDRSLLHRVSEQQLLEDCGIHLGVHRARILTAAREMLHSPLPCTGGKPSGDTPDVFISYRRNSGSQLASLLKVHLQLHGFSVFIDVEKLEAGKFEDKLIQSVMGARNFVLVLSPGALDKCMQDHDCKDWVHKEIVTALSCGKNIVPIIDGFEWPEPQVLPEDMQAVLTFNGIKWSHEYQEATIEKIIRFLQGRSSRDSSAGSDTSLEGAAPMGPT
Sequence of Mitogen-activated protein kinase 7 (Homo sapiens) (Q13164 whole entry, looked up, the tested form may be a part): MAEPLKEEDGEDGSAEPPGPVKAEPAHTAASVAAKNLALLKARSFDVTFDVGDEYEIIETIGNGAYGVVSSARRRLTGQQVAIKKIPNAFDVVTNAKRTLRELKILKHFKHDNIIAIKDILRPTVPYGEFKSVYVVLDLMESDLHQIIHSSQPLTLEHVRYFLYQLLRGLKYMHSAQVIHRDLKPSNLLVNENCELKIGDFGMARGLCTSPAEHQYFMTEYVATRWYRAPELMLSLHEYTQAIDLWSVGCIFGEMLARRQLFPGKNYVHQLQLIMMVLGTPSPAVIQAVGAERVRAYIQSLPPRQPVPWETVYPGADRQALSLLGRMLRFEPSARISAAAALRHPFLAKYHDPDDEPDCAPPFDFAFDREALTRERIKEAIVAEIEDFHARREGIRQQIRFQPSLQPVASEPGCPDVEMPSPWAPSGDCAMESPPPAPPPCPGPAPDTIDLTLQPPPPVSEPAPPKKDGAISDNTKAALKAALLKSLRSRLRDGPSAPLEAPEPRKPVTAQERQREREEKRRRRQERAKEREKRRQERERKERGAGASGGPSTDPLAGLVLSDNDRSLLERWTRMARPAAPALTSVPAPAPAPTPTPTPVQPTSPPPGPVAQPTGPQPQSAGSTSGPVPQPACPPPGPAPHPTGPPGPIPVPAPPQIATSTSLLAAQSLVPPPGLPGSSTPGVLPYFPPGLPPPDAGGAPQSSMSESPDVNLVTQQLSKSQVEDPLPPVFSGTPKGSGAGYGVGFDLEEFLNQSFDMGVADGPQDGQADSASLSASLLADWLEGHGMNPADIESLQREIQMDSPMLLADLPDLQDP

| SMILES | survival [1] | fold change [2, 13] | fold change [2, 14] | cell count [2, 15] | cell count [2, 16] | period change [3] | inhibition [4] | fluorescence ratio (interference) [5] | outcome [6] | z-score [7] | z-score [8, 17] | z-score [8, 18] | parasite load remaining [9] | viability [9] | remaining NAD [10] | luciferase signal [11] | fluorescence slope change [12] |
| --- | --- | --- | --- | --- | --- | --- | --- | --- | --- | --- | --- | --- | --- | --- | --- | --- | --- |
| CCCCC[C@H](O)/C=C/[C@@H]1[C@@H](C/C=C\CCCC(=O)O)[C@H](O)C[C@H]1O | 98.1 (inactive) | 0.925 (inactive) and 0.811 (inactive) and 0.869 (inactive) | 1.48 and 1.52 and 1.28 | 5990 and 4790 and 5310 | 6480 and 5900 and 6110 |  |  |  |  |  |  |  |  |  |  |  |  |
| CC(C)(C)c1onc(OCP(=O)(O)O)c1CC(N)C(=O)O (stereo not drawn) |  | 1.04 (inactive) and 0.947 (inactive) | 1.07 and 1.18 | 10900 and 10600 | 10500 and 11200 | -0.03 h (inactive) | -3% (inactive) | 0.9 (inactive) and 1 (inactive) | inactive | 0.82 (inactive) and 0.145 (inactive) |  |  |  |  |  |  |  |
| COc1cc(CNC(=O)CCCCCCC(C)C)ccc1O |  | 1.08 (inactive) and 1.04 (inactive) | 0.866 and 1.07 | 10600 and 5720 | 9840 and 5480 | 0.135 h (inactive) | -5% (inactive) | 1 (inactive) | inactive | -0.085 (inactive) |  |  |  |  |  |  |  |
| O=C(c1ccc(OCCCc2cnc[nH]2)cc1)C1CC1 |  | 0.955 (inactive) and 1.01 (inactive) | 1.12 and 0.82 | 9150 and 7760 | 9580 and 7660 |  | -3% (inactive) | 1 (inactive) | inactive | -1.01 (inactive) | -0.324 (inactive) | -0.0656 |  |  |  |  |  |
| CCCCCC(O)CCCC(=O)O (stereo not drawn) |  | 0.96 (inactive) and 0.942 (inactive) | 0.791 and 1.2 | 9800 and 6140 | 10200 and 6510 | -0.17 h (inactive) | -4% (inactive) | 1 (inactive) | inactive | 0.165 (inactive) |  |  |  |  |  |  |  |
| CC[C@H](C)[C@H]1O[C@]2(CC[C@@H]1C)C[C@@H]1C[C@@H](C/C=C(\C)[C@@H](O[C@H]3C[C@H](OC)[C@@H](O[C@H]4C[C@H](OC)[C@@H](O)[C@H](C)O4)[C@H](C)O3)[C@@H](C)/C=C/C=C3\CO[C@@H]4[C@H](O)C(C)=C[C@@H](C(=O)O1)[C@]34O)O2 |  | 0.862 (inactive) and 0.935 (inactive) | 0.479 and 1.24 | 6180 and 7180 | 7170 and 7680 |  |  |  |  | -1.77 (inactive) | -1.97 (inactive) and -0.0039 (inactive) | 0.878 and -0.186 | 26.5% (inactive) and 28.8% (inactive) | 44.6% and 96.5% | 10 nM (inactive) | 44 AU (inactive) |  |
| CNCCC(Oc1cccc2ccccc12)c1cccs1 (stereo not drawn) |  | 0.825 (inactive) and 0.844 (inactive) and 0.922 (inactive) | 1.39 and 1.04 and 2.23 | 4830 and 5000 and 7370 | 5860 and 5930 and 7990 |  |  |  |  | -1.4 (inactive) and -1.81 (inactive) | -0.107 (inactive) | -1.06 |  |  |  |  |  |
| C[C@@H]1NC(=O)NC1=O | 3.92 (inactive) | 0.891 (inactive) and 0.879 (inactive) | 1.07 and 1.01 | 8770 and 8800 | 9840 and 10000 |  |  |  |  |  | 0.462 (inactive) | -0.44 | 81.4% (inactive) and 66.6% (inactive) | 97.9% and 95.3% |  |  | 57.7% (active) |
| CC(C)(C)NCC(O)COc1nsnc1N1CCOCC1 (stereo not drawn) |  | 0.926 (inactive) and 0.855 (inactive) | 1.26 and 0.99 | 9690 and 8250 | 10500 and 9640 | -0.09 h (inactive) | -2% (inactive) | 1 (inactive) | inactive | 0.22 (inactive) | -0.232 (inactive) | -0.152 |  |  |  |  |  |
| CCCNC1CCc2nc(N)sc2C1 (stereo not drawn) |  | 0.968 (inactive) and 0.933 (inactive) and 0.946 (inactive) | 2.07 and 1.64 and 3.69 | 9570 and 9980 and 9760 | 9890 and 10700 and 10300 |  |  |  |  | 1.44 (inactive) and 0.095 (inactive) | -0.192 (inactive) | 0.744 |  |  |  |  |  |
| C[C@]12C=CC(=O)C=C1CC[C@@H]1C2=CC[C@]2(C)[C@@H](C(=O)CN3CCN(c4cc(N5CCCC5)nc(N5CCCC5)n4)CC3)CC[C@@H]12 |  | 0.983 (inactive) and 1.04 (inactive) | 0.64 and 0.868 | 8450 and 5900 | 8600 and 5690 | 0.075 h (inactive) | -5% (inactive) | 0.9 (inactive) | inactive | 1.27 (inactive) |  |  |  |  |  |  |  |
| CN(C)S(=O)(=O)c1ccc2c(c1)/C(=C/c1cc3c([nH]1)CCCC3)C(=O)N2 |  | 0.998 (inactive) and 0.964 (inactive) | 1 and 1.24 | 3800 and 4420 | 3810 and 4590 | -0.01 h (inactive) | -2% (inactive) | 1 (inactive) | active | 1 (inactive) |  |  | 43.1% (inactive) | 152% |  |  |  |
